Source: PubChem BioAssay AID1159580 (chemical genetic matrix, 2015)
Hit rate of the full screen: of about 5,500 compounds, about 2,000 (36%) were called active. Roughly 18% stayed inconclusive and do not appear here. No stated cut-off is given here; in the data, active means normalized growth mostly below about 0.91 (no sharp cut-off); inconclusive means no clear call, values can overlap the other calls; inactive means mostly above about 0.92. The list shows a part of the results.

Experiment: chemical genetic growth profiling, strain panel (AID 1159580);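 further: tested at 20 µM; growth read once vehicle control cultures reached saturation at 30 °C; 1 = growth at the plate median or of vehicle wells; lower values mean less growth of the strain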
Settings: growth OD

Measured: normalized growth

CC(C)N1C(=O)c2ccccc2NS1(=O)=O
inactive: S. cerevisiae deletion strains, locus YKL009W, strain mrt4, hits give low values 1.01 | S. cerevisiae deletion strains, locus YKL068W, hits give low values 0.994 | S. cerevisiae deletion strains, locus YKL085W, strain MDH1 (second series), hits give low values 0.997 | S. cerevisiae deletion strains, locus YKL085W, strain MDH1, hits give low values 0.997 | S. cerevisiae deletion strains, locus YKL160W, strain elf1, hits give low values 0.974 | S. cerevisiae deletion strains, locus YKL190W, strain CNB1, hits give low values 0.998 | S. cerevisiae deletion strains, locus YKR001C, strain vps1, hits give low values 1.01 | S. cerevisiae deletion strains, locus YKR026C, strain gcn3, hits give low values 0.972 | S. cerevisiae deletion strains, locus YKR091W, strain srl3, hits give low values 0.958 | S. cerevisiae deletion strains, locus YLL001W, strain dnm1, hits give low values 0.937 | S. cerevisiae deletion strains, locus YLL026W, hits give low values 0.971 | S. cerevisiae deletion strains, locus YLL041C, strain sdh2, hits give low values 0.958 | S. cerevisiae deletion strains, locus YLR027C, strain aat2, hits give low values 0.964 | S. cerevisiae deletion strains, locus YLR039C, strain RIC1, hits give low values 1.03 | S. cerevisiae deletion strains, locus YLR058C, strain SHM2, hits give low values 1 | S. cerevisiae deletion strains, locus YLR102C, strain apc9, hits give low values 1 | S. cerevisiae deletion strains, locus YLR113W, strain HOG1, hits give low values 0.964 | S. cerevisiae deletion strains, locus YLR221C, strain rsa3, hits give low values 0.994 | S. cerevisiae deletion strains, locus YLR258W, strain gsy2, hits give low values 0.98 | S. cerevisiae deletion strains, locus YLR262C, strain YPT6 (second series), hits give low values 0.983 | S. cerevisiae deletion strains, locus YLR262C, strain YPT6, hits give low values 1.02 | S. cerevisiae deletion strains, locus YLR268W, strain sec22, hits give low values 1.01 | S. cerevisiae deletion strains, locus YLR320W, strain mms22, hits give low values 1.01 | S. cerevisiae deletion strains, locus YLR330W, strain CHS5, hits give low values 0.994 | S. cerevisiae deletion strains, locus YLR342W, strain FKS1 (second series), hits give low values 1 | S. cerevisiae deletion strains, locus YLR342W, strain FKS1, hits give low values 0.98 | S. cerevisiae deletion strains, locus YLR357W, strain rsc2, hits give low values 0.978 | S. cerevisiae deletion strains, locus YLR370C, strain arc18, hits give low values 0.973 | S. cerevisiae deletion strains, locus YLR371W, strain rom2, hits give low values 1 | S. cerevisiae deletion strains, locus YLR384C, strain iki3, hits give low values 0.974 | S. cerevisiae deletion strains, locus YLR418C, strain cdc73, hits give low values 1.02 | S. cerevisiae deletion strains, locus YML016C, strain PPZ1, hits give low values 0.997 | S. cerevisiae deletion strains, locus YML032C, strain rad52, hits give low values 1.01 | S. cerevisiae deletion strains, locus YML120C, strain ndi1, hits give low values 0.956 | S. cerevisiae deletion strains, locus YML124C, strain tub3, hits give low values 1 | S. cerevisiae deletion strains, locus YMR058W, strain fet3, hits give low values 0.968 | S. cerevisiae deletion strains, locus YMR078C, strain ctf18, hits give low values 0.998 | S. cerevisiae deletion strains, locus YMR125W, strain sto1, hits give low values 0.933 | S. cerevisiae deletion strains, locus YMR129W, hits give low values 0.964 | S. cerevisiae deletion strains, locus YMR205C, strain PFK2, hits give low values 0.961 | S. cerevisiae deletion strains, locus YMR223W, strain ubp8, hits give low values 1 | S. cerevisiae deletion strains, locus YMR231W, strain pep5, hits give low values 0.974 | S. cerevisiae deletion strains, locus YMR263W, strain SAP30, hits give low values 1.01 | S. cerevisiae deletion strains, locus YMR307W, strain GAS1, hits give low values 1.03 | S. cerevisiae deletion strains, locus YNL067W, strain RPL9B, hits give low values 0.995 | S. cerevisiae deletion strains, locus YNL071W, strain lat1, hits give low values 0.98 | S. cerevisiae deletion strains, locus YNL128W, strain TEP1, hits give low values 1.01 | S. cerevisiae deletion strains, locus YNL153C, strain GIM3, hits give low values 0.994 | S. cerevisiae deletion strains, locus YNL183C, strain NPR1, hits give low values 0.973 | S. cerevisiae deletion strains, locus YNL209W, strain ssb2, hits give low values 0.963 | S. cerevisiae deletion strains, locus YNL233W, strain BNI4, hits give low values 0.997 | S. cerevisiae deletion strains, locus YNL248C, strain rpa49, hits give low values 0.99 | S. cerevisiae deletion strains, locus YNL250W, strain rad50, hits give low values 0.997 | S. cerevisiae deletion strains, locus YNL271C, strain bni1, hits give low values 0.998 | S. cerevisiae deletion strains, locus YNL298W, strain CLA4, hits give low values 1.01 | S. cerevisiae deletion strains, locus YNL307C, strain MCK1, hits give low values 1.01 | S. cerevisiae deletion strains, locus YNL322C, strain KRE1 (second series), hits give low values 0.951 | S. cerevisiae deletion strains, locus YNL322C, strain KRE1, hits give low values 1 | S. cerevisiae deletion strains, locus YNR049C, strain mso1, hits give low values 0.952 | S. cerevisiae deletion strains, locus YNR052C, strain pop2, hits give low values 0.996 | S. cerevisiae deletion strains, locus YOL006C, strain TOP1, hits give low values 1.06 | S. cerevisiae deletion strains, locus YOL012C, strain htz1 1.04 | S. cerevisiae deletion strains, locus YOL147C, strain pex11, hits give low values 0.997 | S. cerevisiae deletion strains, locus YOR001W, strain rrp6, hits give low values 0.967 | S. cerevisiae deletion strains, locus YOR061W, strain CKA2, hits give low values 0.998 | S. cerevisiae deletion strains, locus YOR069W, strain VPS5, hits give low values 0.989 | S. cerevisiae deletion strains, locus YOR070C, strain gyp1, hits give low values 0.983 | S. cerevisiae deletion strains, locus YOR080W, strain dia2, hits give low values 0.98 | S. cerevisiae deletion strains, locus YOR083W, strain WHI5, hits give low values 0.964 | S. cerevisiae deletion strains, locus YOR106W, strain vam3, hits give low values 0.966 | S. cerevisiae deletion strains, locus YOR136W, strain idh2, hits give low values 1 | S. cerevisiae deletion strains, locus YOR144C, strain elg1, hits give low values 0.999 | S. cerevisiae deletion strains, locus YOR184W, strain ser1, hits give low values 1.01 | S. cerevisiae deletion strains, locus YOR231W, strain MKK1, hits give low values 0.998 | S. cerevisiae deletion strains, locus YOR265W, strain rbl2, hits give low values 0.973 | S. cerevisiae deletion strains, locus YOR270C, strain vph1, hits give low values 0.97 | S. cerevisiae deletion strains, locus YOR290C, strain snf2, hits give low values 0.96 | S. cerevisiae deletion strains, locus YOR316C, strain cot1, hits give low values 1.01 | S. cerevisiae deletion strains, locus YPL051W, strain arl3, hits give low values 0.981 | S. cerevisiae deletion strains, locus YPL055C, strain LGE1, hits give low values 1.02 | S. cerevisiae deletion strains, locus YPL078C, strain atp4, hits give low values 0.961 | S. cerevisiae deletion strains, locus YPL106C, strain sse1, hits give low values 0.971 | S. cerevisiae deletion strains, locus YPL240C, strain hsp82, hits give low values 0.968 | S. cerevisiae deletion strains, locus YPL241C, strain CIN2, hits give low values 0.999 | S. cerevisiae deletion strains, locus YPL256C, strain CLN2, hits give low values 0.987 | S. cerevisiae deletion strains, locus YPR119W, strain clb2, hits give low values 0.99 | S. cerevisiae deletion strains, locus YPR141C, strain kar3, hits give low values 1.01 | S. cerevisiae deletion strains, locus YPR163C, strain tif3, hits give low values 1 | S. cerevisiae deletion strains, locus YPR167C, strain met16, hits give low values 0.996 | S. cerevisiae deletion strains, strain wtn01, hits give low values 1.01 | S. cerevisiae strains, strain wild type, hits give low values 0.997
